# Laboratory results published in PubChem BioAssay (Tox21).
# Several values for one entry are separate records, joined by “and”; a condition that tells them apart may be missing. Equal values may be shown once. Inconclusive results are not listed. A call without a number means that no potency is given here. The source holds several records for some structures; these can differ, active in one and inactive in another. Activity calls are given as the source filed them. Calls follow the shape of the dose curve; as a rule, active = well fitted curve in the direction sought with a large enough effect in the repeat runs; inconclusive = weak or mixed curves; inactive = no such curve, though single readings can be large; an effect the other way counts as inactive or inconclusive.
# Columns and labels:
# [1] = qHTS RealTime-Glo MT Cell Viability Assay in HepG2 cells - 16 hour (AID 1224885); also: nearly all actives have a fitted effect of over 50% in size
# Procedure, shortened: (§1)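 HepG2 cells were seeded at 600 cells/well together with NanoLuc luciferase and a cell-permeant prosubstrate, preincubated 5 h at 37 C/5% CO2, then pin-dosed with compounds in DMSO. Nonlytic luminescence from viable cells was read at each time point.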
# [2] = qHTS RealTime-Glo MT Cell Viability Assay in HEK293 cells - 24 hour (AID 1224886); also: nearly all actives have a fitted effect of over 50% in size
# Procedure, shortened: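 HEK293 cells were seeded at 600 cells/well together with NanoLuc luciferase and cell-permeant prosubstrate, preincubated 5 h at 37 C/5% CO2, then given compound in DMSO by pintool. Luminescence from viable-cell prosubstrate reduction was read repeatedly over 40 h.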
# [3] = qHTS RealTime-Glo MT Cell Viability Assay in HEK293 cells - 8 hour (AID 1224887); also: nearly all actives have a fitted effect of over 50% in size
# Procedure, shortened: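 Real-time viability in HEK293: signal arises when living cells convert a prosubstrate for NanoLuc in the medium, so luminescence tracks viable cell number. Compound (23 nL, DMSO) added 5 h post-seeding; kinetic reads at 0–40 h, 37 C.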
# [4] = A CellTox Green Cytotoxicity Assay to monitor cytotoxicity in HEK293 cells - 16 hour (AID 1224888); also: nearly all actives have a fitted effect of over 35% in size
# Procedure, shortened: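 Cells (HEK293, 600/well) and dye reagent are dispensed together. After 5 h at 37 C, 23 nL compound is pinned in. Plates stay at 37 C for 40 h with fluorescence read at 0h, 8h, 16h, 24h, 32h and 40h.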
# [5] = qHTS RealTime-Glo MT Cell Viability Assay in HepG2 cells - 0 hour (AID 1224889); also: nearly all actives have a fitted effect of over 50% in size
# Procedure, shortened: as §1
# [6] = A CellTox Green Cytotoxicity Assay to monitor cytotoxicity in HepG2 cells - 8 hour (AID 1224890); also: nearly all actives have a fitted effect of over 45% in size
# Procedure, shortened: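 Cells and non-lytic dye reagent are dispensed together (600 HepG2 cells/well) and incubated 5 h before DMSO compound transfer. Kinetic fluorescence is then recorded in the same wells during 40 h at 37 C.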
# [7] = qHTS assay to identify small molecule antagonists of the estrogen receptor alpha (ER-alpha) signaling pathway using the BG1 cell line in the presence of 0.1 nM 17-beta-estradiol - cell viability counter screen (AID 1259241); also: nearly all actives have a fitted effect of over 40% in size
# Procedure, shortened: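 Live-cell protease activity (CellTiter-Fluor fluorescence, 30 min) was read in the same wells after VM7Luc4E2 cells had been exposed to compounds with 0.1 nM 17beta-estradiol for 22 hr at 37C.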
# [8] = qHTS assay to identify small molecule antagonists of the androgen receptor (AR) signaling pathway using the MDA cell line in the presence of 0.5 nM R1881 - cell viability counter screen (AID 1259242); also: nearly all actives have a fitted effect of over 45% in size
# Procedure, shortened: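 Steps: plate MDA-kb2 cells, rest 5 hr at 37C without CO2; pin in compounds in DMSO; add R1881 to 0.5 nM final; incubate 16 hr; add CellTiter-Fluor, 30 min; read fluorescence.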
# [9] = target: Estrogen receptor (Homo sapiens) (UniProt P03372); experiment: qHTS assay to identify small molecule antagonists of the estrogen receptor alpha (ER-alpha) signaling pathway using the BG1 cell line in the presence of 0.1 nM 17-beta-estradiol (AID 1259244); also: nearly all actives have a fitted effect of over 50% in size
# Sequence of Estrogen receptor (Homo sapiens) (P03372 whole entry, looked up): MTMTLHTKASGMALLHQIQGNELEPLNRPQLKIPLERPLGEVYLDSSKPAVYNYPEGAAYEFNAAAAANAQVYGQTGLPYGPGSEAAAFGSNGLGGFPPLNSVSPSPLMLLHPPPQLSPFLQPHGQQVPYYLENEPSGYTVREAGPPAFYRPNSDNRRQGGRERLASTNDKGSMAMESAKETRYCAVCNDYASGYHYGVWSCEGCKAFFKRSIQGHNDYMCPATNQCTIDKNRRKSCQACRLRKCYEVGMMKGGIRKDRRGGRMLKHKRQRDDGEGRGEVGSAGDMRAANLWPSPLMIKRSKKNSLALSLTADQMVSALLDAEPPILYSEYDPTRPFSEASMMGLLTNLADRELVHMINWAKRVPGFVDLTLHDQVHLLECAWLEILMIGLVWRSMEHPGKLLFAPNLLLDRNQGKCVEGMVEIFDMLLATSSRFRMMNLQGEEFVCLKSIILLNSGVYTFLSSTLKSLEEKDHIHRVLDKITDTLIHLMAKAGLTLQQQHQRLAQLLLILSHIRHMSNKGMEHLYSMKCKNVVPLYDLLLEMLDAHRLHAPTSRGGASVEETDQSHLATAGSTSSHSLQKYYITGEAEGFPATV
# Procedure, shortened: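 Antagonist mode: compounds in DMSO are pinned onto VM7Luc4E2 reporter cells, 0.1 nM final 17beta-estradiol is added, and after 22 h at 37C luciferase luminescence is measured with ONE-Glo.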
# [10] = target: Androgen receptor (Homo sapiens) (UniProt P10275); experiment: qHTS assay to identify small molecule antagonists of the androgen receptor (AR) signaling pathway using the MDA cell line in the presence of 0.5 nM R1881 (AID 1259243); also: nearly all actives have a fitted effect of over 50% in size
# Sequence of Androgen receptor (Homo sapiens) (P10275 whole entry, looked up): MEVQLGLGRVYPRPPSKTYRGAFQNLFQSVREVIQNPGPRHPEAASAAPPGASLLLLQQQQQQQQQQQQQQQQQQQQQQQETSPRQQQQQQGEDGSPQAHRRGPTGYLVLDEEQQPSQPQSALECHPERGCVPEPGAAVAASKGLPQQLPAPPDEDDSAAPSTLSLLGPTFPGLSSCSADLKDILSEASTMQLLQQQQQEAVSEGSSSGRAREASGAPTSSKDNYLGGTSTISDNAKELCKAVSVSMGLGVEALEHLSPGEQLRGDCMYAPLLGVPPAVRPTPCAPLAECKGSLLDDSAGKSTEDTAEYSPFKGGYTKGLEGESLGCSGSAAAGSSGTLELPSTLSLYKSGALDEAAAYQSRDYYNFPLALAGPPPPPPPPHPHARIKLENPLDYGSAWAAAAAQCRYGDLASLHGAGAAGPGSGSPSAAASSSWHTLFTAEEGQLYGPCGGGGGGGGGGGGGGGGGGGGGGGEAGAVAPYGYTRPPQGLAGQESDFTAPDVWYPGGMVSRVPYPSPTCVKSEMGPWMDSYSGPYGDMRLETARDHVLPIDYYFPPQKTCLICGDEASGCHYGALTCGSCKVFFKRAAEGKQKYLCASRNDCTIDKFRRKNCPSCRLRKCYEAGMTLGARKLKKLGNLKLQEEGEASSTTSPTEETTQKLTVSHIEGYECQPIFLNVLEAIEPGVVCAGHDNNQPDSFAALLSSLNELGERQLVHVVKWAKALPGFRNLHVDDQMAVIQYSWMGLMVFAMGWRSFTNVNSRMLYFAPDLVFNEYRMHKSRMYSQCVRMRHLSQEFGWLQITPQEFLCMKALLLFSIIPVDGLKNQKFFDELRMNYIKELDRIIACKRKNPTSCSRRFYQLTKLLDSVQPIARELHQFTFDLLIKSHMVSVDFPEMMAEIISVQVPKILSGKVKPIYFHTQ
# Procedure, shortened: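 Stably transfected MDA-kb2 cells express luciferase from an MMTV promoter bearing both AR and GR response elements. Compounds plus 0.5 nM R1881 (final) were incubated 16 hr at 37C without CO2, then luminescence measured.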
# Potency is read from the fitted curve at half-maximal effect.
Compound,Potency [1],Potency [2],Potency [3],Potency [4],Potency [5],Potency [6],Potency [7],Potency [8],Potency [9],Potency [10]
CCCC[n+]1ccccc1,inactive,inactive,inactive,inactive,inactive,inactive,inactive,,,
CN(C)[C@@H]1C(=O)C(C(N)=O)=C(O)[C@@]2(O)C(=O)C3=C(O)c4c(O)cccc4[C@@](C)(O)[C@H]3[C@H](O)[C@@H]12,inactive,inactive,inactive,inactive,inactive,inactive,inactive,inactive,,
CCCCn1cc[n+](C)c1,inactive,inactive,inactive,inactive,inactive,inactive,inactive,,,
O=[N+]([O-])O,inactive,inactive,inactive,inactive,inactive,inactive,inactive,,,
CCCCCCCCCCn1cc[n+](C)c1,inactive,389 nM (active),inactive and 1.74 µM (active),inactive,inactive,inactive,inactive,,,
CCC[N+]1(C)CCCC1,inactive,inactive,inactive,inactive,inactive,inactive,inactive,,,
N#CS,inactive,inactive,inactive,inactive,inactive,inactive,inactive,,,
Nc1ccccc1,inactive,inactive,inactive,inactive,inactive,inactive,inactive,inactive,,
O=[N+]([O-])c1ccccc1O,inactive,inactive,inactive,inactive,inactive,inactive,inactive,,,
CCCn1cc[n+](C)c1,inactive,inactive,inactive,inactive,inactive,inactive,inactive,inactive,,
COP(=O)(OC)C(O)C(Cl)(Cl)Cl (stereo unspecified),inactive,inactive,inactive,inactive,inactive,inactive,inactive,,,
CCC[N+]1(C)CCCCC1,inactive,inactive,inactive,inactive,inactive,inactive,inactive,inactive,,
COc1ccccc1N,inactive,inactive,inactive,inactive,inactive,inactive,inactive,,,
CC[n+]1ccccc1,inactive,inactive,inactive,inactive,inactive,inactive,inactive,,,
CCCCCCCCn1cc[n+](C)c1,inactive,3.86 µM (active) and 4.41 µM (active),inactive,inactive,inactive,inactive,inactive,,,
CCOP(=S)(OCC)Oc1ccc2c(C)c(Cl)c(=O)oc2c1,inactive,14 µM (active) and 43.6 µM (active) and inactive,12.4 µM (active) and 38.9 µM (active) and inactive,inactive,inactive,inactive,inactive,,,
Oc1cccc2cccnc12,inactive and 3.89 µM (active),5.49 µM (active) and inactive,inactive,inactive,inactive,inactive,,,,
COc1ccc(N)cc1,inactive,inactive,inactive,inactive,inactive,inactive,inactive,,,
CC[N+](CC)(CC)CC,inactive,inactive,inactive,inactive,inactive,inactive,inactive,,,
C=CCOC(Cn1ccnc1)c1ccc(Cl)cc1Cl (stereo unspecified),inactive,24600 nM (active),inactive,inactive,inactive,inactive,inactive,,,
CCCC[n+]1ccccc1C,inactive,inactive,inactive,inactive,inactive,inactive,inactive,,,
O=c1nc(O)n(Cl)c(=O)n1Cl,inactive,inactive,inactive,inactive,inactive,inactive,inactive,,,
CCCC[N+]1(C)CCCCC1,inactive,inactive,inactive,inactive,inactive,inactive,inactive,,,
CCCCCCn1cc[n+](C)c1,inactive,22.2 µM (active) and 14 µM (active) and 17.7 µM (active),inactive,inactive,inactive,inactive,inactive,,,
CC[N+]1(C)CCCC1,inactive,inactive and 24.6 µM (active),inactive,inactive,inactive,inactive,inactive,,,

Compound,Potency [1],Potency [2],Potency [3],Potency [4],Potency [5],Potency [6],Potency [7],Potency [8],Potency [9],Potency [10]
O=C(O)COc1ccc(Cl)cc1Cl,inactive,inactive,inactive,inactive,inactive,inactive,inactive,,,
CCCC[n+]1cccc(C)c1,inactive,inactive,inactive,inactive,inactive,inactive,inactive,,,
O=C(O)CCl,inactive,inactive,inactive,inactive,inactive,inactive,inactive,inactive,,
CCn1cc[n+](C)c1C,inactive,inactive,inactive,inactive,inactive,inactive,inactive,inactive,,
CCCCCCCCCCCC(=O)O,inactive,inactive,inactive,inactive,inactive,inactive,inactive,,,
CCCCn1cc[n+](C)c1C,inactive,inactive,inactive,inactive,inactive,inactive,inactive,,,
O=C(O)CC(O)(CC(=O)O)C(=O)O,inactive,inactive,inactive,inactive,inactive,inactive,inactive,,,
O=P1(N(CCCl)CCCl)NCCCO1 (stereo unspecified),inactive,inactive,inactive,inactive,inactive,inactive,inactive,,inactive,
OCCOc1ccccc1,inactive,inactive,inactive,inactive,inactive,inactive,inactive,,inactive,
CC(=O)[O][Hg][c]1ccccc1,1.72 µM (active) and 1.74 µM (active) and 1.07 µM (active),344 nM (active) and 1.1 µM (active) and 239 nM (active),433 nM (active) and 1.55 µM (active) and 425 nM (active),1.9 µM (active),inactive,2.73 µM (active) and 2.19 µM (active) and 1.2 µM (active),4.81 µM (active) and 9.69 µM (active) and 11.9 µM (active),1.92 µM (active) and 6.11 µM (active) and 2.66 µM (active),2.71 µM (active) and 6.86 µM (active) and 8.41 µM (active),606 nM (active) and 2.43 µM (active) and 1.19 µM (active)
Nc1ccc(-c2ccc(N)c(Cl)c2)cc1Cl,inactive and 49 µM (active),15.6 µM (active) and 24.5 µM (active),24.5 µM (active),,inactive,inactive and 43.6 µM (active),inactive,inactive,48.6 µM (active),
O=C(O)C(Cl)Cl,inactive,inactive,inactive,inactive,inactive,inactive,inactive,,inactive,
CCCCCCCCCCCCn1cc[n+](C)c1,,,inactive,,inactive,44 µM (active) and inactive,inactive,,,
Nc1ccc(Cl)cc1,inactive,inactive,inactive,inactive,inactive,inactive,inactive,,inactive,
Cc1cc(Cl)ccc1N,inactive,inactive,inactive,,inactive,inactive and 43.6 µM (active),inactive,inactive,,
CC(=O)O,inactive,inactive,inactive,inactive,inactive,inactive,inactive,inactive,,
CCNc1nc(Cl)nc(NCC)n1,inactive,inactive,inactive,inactive,inactive,inactive,inactive,inactive,inactive,
O=C(O)c1nc(Cl)ccc1Cl,inactive,inactive,inactive,inactive,inactive,inactive,inactive,,inactive,
C[N+](C)(C)Cc1ccccc1,inactive,inactive,inactive,inactive,inactive,inactive,inactive,inactive,inactive,
C[C@]12CCC(=O)C=C1CC[C@@H]1[C@@H]2CC[C@]2(C)C(=O)CC[C@@H]12,inactive,27.1 µM (active) and inactive,inactive,inactive,34.1 µM (active) and 21.9 µM (active) and inactive,inactive,inactive,,inactive,
Nc1ccc(-c2ccc(N)cc2)cc1,inactive,inactive,inactive,inactive,inactive,inactive,inactive,inactive,inactive,
O=S(=O)(O)O,inactive,inactive,inactive,inactive,inactive,inactive,inactive,inactive,,
CCC(=O)C(CC(C)N(C)C)(c1ccccc1)c1ccccc1 (stereo unspecified),inactive,,inactive,inactive,inactive,inactive,inactive,,inactive,inactive
Cc1cc(-c2ccc(N)c(C)c2)ccc1N,inactive,inactive,inactive,inactive,inactive,inactive,inactive,,34.4 µM (active),
CCCC[n+]1ccc(C)cc1,inactive,43.4 µM (active) and inactive,30.7 µM (active) and inactive,,inactive,inactive,inactive,,,
